Our source for the AC50 and activity, negative = inhibition values is PubChem BioAssay AID1851 (National Center for Advancing Translational Sciences (NCATS), 2009).

“And” between values parts separate entries of the source, which are not always exact repeats. Equal entries are not always repeated. Hit rate of the full screen: of about 16,000 compounds, about 5,800 (36%) were called active. Roughly 23% stayed inconclusive and do not appear here. Calls follow the shape of the dose curve; as a rule, active = well fitted curve in the direction sought with a large enough effect; inconclusive = small, poorly fitted or top-dose-only effect, or effect the other way; inactive = no such curve, though single readings can be large or run the other way. The list shows a part of the results.
% is scaled to controls: 0 for no effect and ±100 for the full control effect.

This test deals with Cytochrome P450 2C19 (Homo sapiens) (UniProt P33261). Kind of test: Cytochrome panel assay with activity outcomes. The settings on record: recombinant CYP, pro-luciferin dealkylation, luminescence, p450-cyp2c19; series mostly up to 57.1 µM.
Sequence of Cytochrome P450 2C19 (Homo sapiens) (P33261 whole entry, looked up): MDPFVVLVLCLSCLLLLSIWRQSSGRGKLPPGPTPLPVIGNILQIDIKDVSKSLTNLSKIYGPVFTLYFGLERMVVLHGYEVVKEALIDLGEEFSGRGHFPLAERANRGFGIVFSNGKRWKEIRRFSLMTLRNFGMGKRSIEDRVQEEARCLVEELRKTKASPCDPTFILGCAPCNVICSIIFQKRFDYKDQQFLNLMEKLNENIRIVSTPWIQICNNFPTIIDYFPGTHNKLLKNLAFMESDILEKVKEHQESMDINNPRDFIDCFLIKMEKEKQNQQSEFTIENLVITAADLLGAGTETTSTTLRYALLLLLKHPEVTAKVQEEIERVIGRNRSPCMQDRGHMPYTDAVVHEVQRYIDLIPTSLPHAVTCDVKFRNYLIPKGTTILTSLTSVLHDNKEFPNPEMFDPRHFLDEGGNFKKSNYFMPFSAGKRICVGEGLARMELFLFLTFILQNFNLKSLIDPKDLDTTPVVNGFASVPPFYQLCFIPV
Regarding `O=C(Oc1ccccc1)N1CCC[C@@]2(CCN(c3ccccn3)C2)C1`, the AC50 (as a rule, the midpoint of the concentration-response curve, whichever way the signal moves) was 5.01 µM (active).
For the molecule `O=C1C(Cl)=C(Nc2ccc(S(=O)(=O)Nc3ccccn3)cc2)C(=O)c2ccccc21`, the AC50 is 0.794 µM (active).
On the same count and under the same terms, under `CCC(C)NC(=O)c1ccccc1NC(=O)Nc1ccccc1` (stereo unspecified) stands 10 µM (active); under `Cc1c(-n2cc(C(=O)c3cc(Cl)ccc3O)cc(C#N)c2=O)c(=O)n(-c2ccccc2)n1C`, “inactive”; under `O=C(Nc1ccc2c(c1)OCCO2)c1cc2sccc2n1Cc1ccc(F)cc1`, 1 µM (active).
On the same count and under the same terms, with `CNCC[C@@H](Oc1ccccc1C)c1ccccc1` the entry was “inactive”; with `Cc1ccc(SCCCn2cnc3ccccc3c2=O)cc1`, 2.24 µM (active).
As for `COC(=O)[C@H]1C[C@@H]1[C@H](NC(=O)c1cccnc1)c1ccccc1`, the AC50 result was “inactive”.
In the case of `C[C@@H](N)[C@@H](C)Cc1ccccc1`, the activity, negative = inhibition is -14.2% [at 11.4 µM] (inactive).
With `C/C(CCN1CCc2nc(-c3ccccc3)c(-c3ccccc3)cc2C1)=N\OC[C@@H](O)[C@@H]1O[C@@H]2OC(C)(C)O[C@@H]2[C@H]1O`, the activity, negative = inhibition was 3.78% [at 11.4 µM] (inactive).
Take `COc1cccc(CNC(=O)C2CCN(S(=O)(=O)N3CCCCC3)CC2)c1`: the AC50 result is “inactive”.
For `CCOc1ccc(NC(=O)c2ccc(Br)o2)c([N+](=O)[O-])c1`, the AC50 result is “inactive”.
As for `CCOC(=O)C1CCCN(C/C=C/c2ccccc2[N+](=O)[O-])C1` (stereo unspecified), the AC50 was 3.98 µM (active).
In the case of `CCN1CCCC1CNC(=O)CCNC(=O)c1cc(OC)c(OC)c(OC)c1` (stereo unspecified), the AC50 entry is “inactive”.
For `O=C(Oc1ccc2c(c1)CN(Cc1ccccc1)CO2)c1ccccc1`, the activity, negative = inhibition was -25.4% [at 11.4 µM] (inactive).
On the same count and under the same terms, under `N[C@@H](Cc1[nH]nc2ccccc12)C(=O)O` stands 2.15% [at 11.4 µM] (inactive); under `CO[C@H]1COC(=O)C/C=C\[C@H](C)COC(=O)[C@@H](OCc2ccccc2)/C=C\[C@@H]1C`, -37% [at 11.4 µM] (inactive).
In the case of `COc1ccc2[nH]cc(CCNc3ccnc(-c4ccoc4)n3)c2c1`, the AC50 was 0.501 µM (active).
On the same count and under the same terms, under `COc1cc(/C=N/NC(=O)c2ccncc2)ccc1OC(=O)c1ccc([N+](=O)[O-])cc1` stands 14.1 µM (active); under `Cn1c(Sc2ccc(-c3cccnc3)n2C)ccc1-c1cccnc1`, 1 µM (active).
As to `CO[C@H]1COC(=O)C/C=C\[C@@H](C)COC(=O)[C@H]2CCCN2C(=O)C/C=C\[C@H]1C`, the activity, negative = inhibition is -21.9% [at 11.4 µM] (inactive).
`CN(C)/N=N\c1nc[nH]c1C(N)=O`: the activity, negative = inhibition was 30.5% [at 25.6 µM] (inactive).
Consider `O=C(Nc1cccc(Cl)c1)Nn1cnnc1`, for which the activity, negative = inhibition is 11.3% [at 11.4 µM] (inactive).
In the case of `CCOC(=O)c1c(NC(=O)CSc2nnc(C)s2)sc2c1CCCCC2`, the AC50 was 2.24 µM (active).
For `O=c1c2ccccc2c(-c2ccccc2)nn1Cc1ccc(Cl)cc1`, the AC50 was 1.12 µM (active).
Same read-out and setting: under `CC1=c2c(oc3cc(O)c(Nc4c(C)cc(O)cc4O)c(C)c23)=CC(=O)C1=Nc1c(C)cc(O)cc1O` stands 3.16 µM (active); under `O=C(Cc1ccccc1[N+](=O)[O-])NCc1ccccc1Cl`, 31.6 µM (active); under `COc1cccc(CSc2nnc(C(F)(F)F)n2Cc2ccc(F)cc2)c1`, 3.16 µM (active).
On to `CSc1nc2c(c(=O)[nH]1)C(c1ccncc1)C(C(=O)OC(C)C)=C(C)N2` (stereo unspecified), for which the AC50 is 1.12 µM (active).
The same measure, in the same setting: with `CCN(CC)S(=O)(=O)c1cc(C(=O)Nc2ccncc2)ccc1Cl` the figure was 0.01 µM (active); with `CO[C@H]1C[C@@H](O[C@@H]2[C@H](C)[C@H](O[C@@H]3O[C@@H](C)C[C@@H](N(C)C)[C@@H]3O)[C@H](C)C[C@]3(CO3)C(=O)[C@H](C)[C@H](O)[C@H](C)[C@H](C)OC(=O)[C@@H]2C)O[C@@H](C)[C@H]1O`, “inactive”; with `Cc1ccccc1C(=O)N/N=C/c1ccncc1`, 39.8 µM (active).
On to `NC(=NCCC[C@H](N)C(=O)O)NO`, for which the AC50 entry was “inactive”.
Same read-out and setting: under `CC(C)(C)c1ccc(C(=O)c2c[nH]c(C(=O)NCCCn3ccnc3)c2)cc1` stands 0.1 µM (active); under `Cc1ccc(-c2[nH]n3c(=O)c4c(nc3c2C)CCCC4)cc1`, 3.98 µM (active).
For `CC(C)=CCC/C(C)=C/CO/N=C1/C[C@@H](O)[C@@H](O)[C@@H]2[C@@H]3C(=O)N(C4CCCCC4)C(=O)[C@H]3CC[C@@H]12`, the activity, negative = inhibition was -41.2% [at 11.4 µM] (inactive).
As to `CC(C)NC(=O)N1CCC2(CC1)CCN(C(=O)c1cc(C(F)(F)F)cc(C(F)(F)F)c1)CC2`, the AC50 entry is “inactive”.
On to `CC(C)(C)C(=O)OCc1cn(-c2ccc(Cl)cc2)nn1`, for which the AC50 is 8.91 µM (active).
Same read-out and setting: under `O=C(Nc1nc2ccccc2n1Cc1ccccc1)c1ccc(COc2ccccc2[N+](=O)[O-])o1` stands 1.26 µM (active).
On to `CC1CC(C)CN(C(=O)CNS(=O)(=O)c2ccc(Br)s2)C1` (stereo unspecified), for which the AC50 was 4.47 µM (active).
Same read-out and setting: under `COc1ccc(-n2c(C)n[nH]c2=O)cc1` stands “inactive”.
The same measure, in the same setting: under `Cc1cc2c(cc1C)NC1=C(N2)O[C@H](c2c[nH]c3ccc(COc4ccccc4)cc23)C1=O` stands 0.501 µM (active); under `CC(=O)Nc1cccc(NC(=O)C2CCCN2C(=O)Nc2ccccc2C)c1` (stereo unspecified), “inactive”; under `O=C(Nc1cccc(-c2cnc3ccccc3n2)c1)c1ccc(Cl)cc1`, “inactive”.
Regarding `O=C(O)CNC(=O)c1ccccc1O`, the activity, negative = inhibition is 26.9% [at 11.4 µM] (inactive).
As for `c1ccc(C(CCN2CC3CCC(CC3)C2)c2ccccc2)cc1`, the activity, negative = inhibition is 21% [at 11.4 µM] (inactive).
As to `COc1ccccc1CNC(=O)CCCn1c(=O)c2ccccc2n(CC(=O)NC2CCCC2)c1=O`, the AC50 is 7.94 µM (active).
With `c1ccc(CN(CC2=NCCN2)c2ccccc2)cc1`, the AC50 result is “inactive”.
For the molecule `CCOC(=O)c1c(NC(=O)Cn2cc([N+](=O)[O-])cn2)sc2c1CCC2`, the AC50 is 2 µM (active).
Consider `COc1ccc(/C=N/NC(=O)c2ccn[nH]2)cc1COc1ccc(F)cc1`, for which the AC50 is 3.55 µM (active).
Consider `C[N+](C)(C)c1cc2c(nn1)Nc1ccccc1S2`, for which the activity, negative = inhibition was -41.4% [at 11.4 µM] (inactive).
Same read-out and setting: under `O=C(N/N=C1/C[C@@H](O)[C@@H](O)[C@@H]2[C@H]3C(=O)N(c4ccc(F)cc4F)C(=O)[C@@H]3CC[C@@H]12)OCc1ccccc1` stands -16.8% [at 11.4 µM] (inactive).
Take `NNCCc1ccccc1`: the AC50 was 794 nM (active) and 316 nM (active).
For `Clc1cccc(Nc2ncnc3ccc(Br)cc23)c1`, the AC50 was 5.01 µM (active).
`CNC(=O)[C@@H]1O[C@@H](n2cnc3c(NCc4cccc(I)c4)ncnc32)[C@H](O)[C@@H]1O`: the AC50 result was “inactive”.
Same read-out and setting: under `O=C(c1cnccn1)N1CCC[C@@]2(CCN(Cc3cc(C(F)(F)F)cc(C(F)(F)F)c3)C2)C1` stands “inactive”; under `COc1ccccc1CNc1ncnc2ccc(-c3ccccc3OC)cc12`, 3.16 µM (active); under `CCCN1C[C@H](CSC)C[C@H]2c3cccc4[nH]cc(c34)C[C@@H]21`, “inactive”.
With `O=C1NCC2=C1C(c1ccc(Br)cc1)Nc1ccccc1N2` (stereo unspecified), the concentration at half-maximal activity (AC50) is 8.91 µM (active).
As to `CCOC(=O)c1cnc(-n2nc(C)cc2C)nc1NCCO`, the AC50 entry was “inactive”.
`CCOC(=O)C(NC(C)=O)C(=O)O` (stereo unspecified): the AC50 entry was “inactive”.
`COc1nc(C)nc(Cl)c1NC1=NCCN1`: the AC50 result was “inactive”.
On the same count and under the same terms, under `Cc1ccc(OCCCC(=O)NCc2ccco2)cc1` stands 10 µM (active).
On to `CCCCC(=O)Nc1cc(OCC)c(NC(=O)c2ccccc2[N+](=O)[O-])cc1OCC`, for which the AC50 result is “inactive”.
As to `CCOC(=O)c1sc2nc3c(cc2c1N)COC(C)(CC)C3` (stereo unspecified), the AC50 is 25.1 µM (active).
Consider `O=C(OCc1nc2ccccc2[nH]1)C12CC3CC(CC(C3)C1)C2`, for which the AC50 is 2.51 µM (active).
The same measure, in the same setting: with `CC(=O)NCCNc1nc(-c2ccc(N(C)C)cc2)nc2ccccc12` the entry was “inactive”.
Still for that read-out and setting: with `CN(C)c1ncc2nc(-c3ccc(Cl)cc3)c(=O)n(Cc3cccs3)c2n1` the entry was “inactive”; with `Cc1cccc(C)c1OC[C@H](C)N`, “inactive”; with `N[C@H](C(=O)O)c1cccc(O)c1`, “inactive”.
Still for that read-out and setting: under `COc1ccc2[nH]cc(CCNc3cc(-c4ccccc4OC)ncn3)c2c1` stands 3.16 µM (active).
In the case of `Cc1ccc(COn2c(-c3ccc(Cl)cc3)nc3ccc([N+](=O)[O-])cc32)cc1`, the AC50 entry is “inactive”.
With `CO[C@H]1COC(=O)[C@@H](Cc2ccccc2)NC(=O)[C@@H](C)COC(=O)C/C=C\[C@@H]1C`, the activity, negative = inhibition is -5.86% [at 11.4 µM] (inactive).
In the case of `CCOC(=O)C(=Cc1ccc(-c2ccsc2C(=O)OC)o1)C(=O)OCC`, the AC50 is 2.82 µM (active).
Same read-out and setting: with `Cc1ccccc1-n1c(=O)cc(N2CC(C)OC(C)C2)[nH]c1=O` (stereo unspecified) the entry was “inactive”; with `O=C1CN(C(=O)c2ccc(Br)o2)C(c2ccc(F)cc2)c2cc(Cl)ccc2N1` (stereo unspecified), 7.94 µM (active); with `CCc1cc2c(=O)c(-c3cnn(-c4ccccc4)c3)coc2c(CN2CCOCC2)c1O`, 20 µM (active).
Same read-out and setting: under `NCCNS(=O)(=O)c1cccc2cnccc12` stands “inactive”; under `CNc1ncncc1-c1ccccc1C`, “inactive”.
Same read-out and setting: with `N[C@H](C(=O)O)c1ccc(C(=O)O)c(O)c1` the entry was “inactive”.
As for `COCCCNC(=O)CN(c1ccc(OC)cc1)S(=O)(=O)c1ccc(NC(C)=O)cc1`, the concentration at half-maximal activity (AC50) was 15.8 µM (active).
Same read-out and setting: under `C[C@@H]1CC[C@H]2C(=O)O[C@H](CN=[N+]=[N-])CN2[C@@H]1c1ccc(Br)cc1` stands 0.398 µM (active); under `O=C(c1cccc(F)c1)N1CCC2(CC1)CCN(c1ccncc1)CC2`, “inactive”; under `Cc1cc(C)nc(SCC(=O)Nc2ccccc2[N+](=O)[O-])n1`, 7.94 µM (active).
On the same count and under the same terms, under `Cc1cccc(C)c1NC(=O)C(NC=O)c1ccccc1Cl` (stereo unspecified) stands 7.94 µM (active).
For `O=C(Nc1cccc2cccnc12)[C@@H]1[C@@H](C(=O)O)[C@H]2CC[C@@H]1O2`, the activity, negative = inhibition was 29.3% [at 11.4 µM] (inactive).
In the case of `CC(=O)NCCNc1cc(-c2ccccc2C(F)(F)F)ncn1`, the AC50 result is “inactive”.
Regarding `COc1ccc(CCNC(=O)C2CCN(S(=O)(=O)N3CC(C)CC(C)C3)CC2)cc1OC` (stereo unspecified), the concentration at half-maximal activity (AC50) was 14.1 µM (active).
As to `COC(=O)[C@@]1(Cc2ccc(F)cc2)[C@H]2c3cc(C(=O)N4CCCC4)n(Cc4ccc(OC(F)(F)F)cc4)c3C[C@H]2CN1C(=O)c1ccccc1`, the AC50 entry is “inactive”.
Still for that read-out and setting: with `O=C(O)CC(c1ccccc1)n1cnnn1` (stereo unspecified) the entry was “inactive”.
`CCOc1ccc(-c2nn(-c3ccccc3)cc2/C=C2\SC(N)=NC2=O)cc1C`: the concentration at half-maximal activity (AC50) is 11.2 µM (active).
